The source made the active and inactive calls. Unless noted, no rule for the calls is given here.

Assay [1] is described as follows: anti-His antibody binders, primary screen, artefact control for SMM control protein annotation, biochemical, small-molecule microarray, 635 nm fluorescence (AID 1128).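 Also: score merges feature fluorescence with signal-to-noise for each printed compound spot.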 The settings on record: anti-His Alexa647 antibody binding, higher = more signal.
Assay [2] deals with Human papillomavirus type 1a E7 protein (residues 1-88). The experiment in a line: HPV1a E7 small-molecule binders, primary screen, biochemical, small-molecule microarray, residues 1-88, 635 nm (AID 1129). The settings on record: small-molecule microarray binding, fluorescence 635 nm; higher = more signal.
The target of assay [3] is Focal adhesion kinase 1 (Homo sapiens) (UniProt Q05397). The assay is described as follows: small-molecule microarray binders of FAK, primary screen, biochemical, 635/667 nm fluorescence, BSA, DTT (AID 1130).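 Also: composite of spot emission at 667 nm and signal to noise over triplicate slides.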 Conditions: PTK2 binding, 635 nm fluorescence, higher = more signal.
Chain of Focal adhesion kinase 1 (Homo sapiens) (Q05397 whole entry, looked up): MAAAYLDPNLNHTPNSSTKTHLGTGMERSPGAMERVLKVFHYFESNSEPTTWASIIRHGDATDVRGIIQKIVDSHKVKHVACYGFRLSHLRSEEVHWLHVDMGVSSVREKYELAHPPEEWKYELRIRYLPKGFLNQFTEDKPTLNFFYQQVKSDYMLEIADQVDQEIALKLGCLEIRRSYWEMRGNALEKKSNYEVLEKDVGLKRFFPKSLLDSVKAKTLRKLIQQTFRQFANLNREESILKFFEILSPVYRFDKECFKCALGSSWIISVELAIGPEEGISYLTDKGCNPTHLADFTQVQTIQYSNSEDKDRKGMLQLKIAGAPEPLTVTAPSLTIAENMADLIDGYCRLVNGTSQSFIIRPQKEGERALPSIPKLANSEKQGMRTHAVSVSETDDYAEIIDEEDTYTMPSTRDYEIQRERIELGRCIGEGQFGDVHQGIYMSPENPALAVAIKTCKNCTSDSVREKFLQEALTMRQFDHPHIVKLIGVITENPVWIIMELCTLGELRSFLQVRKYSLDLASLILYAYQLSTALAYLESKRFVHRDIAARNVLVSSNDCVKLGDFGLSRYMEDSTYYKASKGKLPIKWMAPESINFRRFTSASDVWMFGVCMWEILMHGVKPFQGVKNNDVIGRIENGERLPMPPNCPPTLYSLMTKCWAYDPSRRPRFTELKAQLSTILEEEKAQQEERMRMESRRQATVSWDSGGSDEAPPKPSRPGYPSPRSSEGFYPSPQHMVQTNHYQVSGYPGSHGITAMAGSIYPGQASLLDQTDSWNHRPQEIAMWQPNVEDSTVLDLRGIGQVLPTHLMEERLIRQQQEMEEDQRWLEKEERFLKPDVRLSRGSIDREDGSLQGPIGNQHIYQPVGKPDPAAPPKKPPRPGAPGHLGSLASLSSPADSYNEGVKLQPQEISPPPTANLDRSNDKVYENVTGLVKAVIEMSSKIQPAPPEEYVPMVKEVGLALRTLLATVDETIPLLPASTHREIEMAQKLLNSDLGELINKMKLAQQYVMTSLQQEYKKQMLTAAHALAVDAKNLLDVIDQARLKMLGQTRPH
The subject of assay [4] is Fibrinogen (Alexa647-labelled). The experiment in a line: fibrinogen binders on compound microarrays, profiling panel, artefact control for SMM control-protein annotation, biochemical, small-molecule microarray, 635/667 nm fluorescence (AID 1131).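 Also: z-score merges 667 nm fluorescence with per-spot signal-to-noise over triplicate slides.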 Conditions: fibrinogen-A647 binding fluorescence, higher = more signal.
Assay [5] concerns the target Follistatin (Homo sapiens) (UniProt P19883). The assay is described as follows: follistatin binders on small-molecule microarrays, primary screen, biochemical, small-molecule microarray, 635/667 nm fluorescence (AID 1132). The settings on record: FST binding, 635 nm fluorescence, higher = more signal.
Assay [6] addresses Fibroblast growth factor 2 (Homo sapiens) (UniProt P09038). The experiment in a line: FGF2 binders on small-molecule microarrays, primary screen, biochemical, small-molecule microarray, 635/667 nm fluorescence (AID 1133). Conditions: small-molecule microarray binding, FGF2, fluorescence 635/667; higher = more signal.
Assay [7] is described as follows: mitochondrial membrane potential change in A549 cells, profiling panel, cell-based, JC-1 fluorescence, basal, 24 h, 100 nL (AID 1138).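 Also: A549 lung adenocarcinoma cells under basal conditions with no added stimulus; test concentration not given here.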 Conditions: higher = more signal.
Assay [8] relates to Lefty1. The experiment in a line: Lefty1 binders on small-molecule microarrays, primary screen, biochemical, small-molecule microarray, 635/667 nm fluorescence (AID 1139). The settings on record: small-molecule microarray binding, fluorescence 635/667; higher = more signal.
Assay [9] has as its system wheat germ agglutinin (Triticum aestivum), Alexa647-labelled. The experiment in a line: wheat germ agglutinin binders on compound microarrays, profiling panel, artefact control for SMM control-protein annotation, biochemical, small-molecule microarray, 635/667 nm fluorescence (AID 1140).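 Also: score merges 667 nm feature emission with signal to noise over triplicate slides.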 The settings on record: WGA-A647 binding, 635 nm fluorescence, higher = more signal.

Assay [10] has as its target Luciferin 4-monooxygenase (Photinus pyralis) (UniProt P08659). The assay is described as follows: firefly luciferase enzyme inhibitors, primary screen, biochemical, luminescence, purified enzyme, 2006 set (AID 1141).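 Also: cell-free assay with purified firefly luciferase at 100 ng per well in PBS; test concentration not given here.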 The settings on record: SteadyGlo luminescence, 30 min, higher = more signal, called active from +8 up or from −8 down.
Assay [11] relates to Wnt5a (protein binding on small-molecule microarray). The experiment in a line: Wnt5a binders on small-molecule microarray, primary screen, biophysical, 635/667 nm fluorescence (AID 1142).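 Also: fluorescence read at 667 nm with signal to noise per printed feature.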 Conditions: 635 nm fluorescence, higher = more signal.
Assay [12] is described as follows: cell viability in Huh7 cells, primary screen, cytotoxicity control for HCV replication inhibitor project, CellTiter-Glo luminescence, basal, 48 h (AID 1143).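 Also: Huh7 hepatoma cells carrying a hepatitis C replication reporter with no stimulus; test concentration not given here.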 The settings on record: Huh7 HCV replicon, higher = more signal, called active from +8 up or from −8 down.
A short description of assay [13]: P. aeruginosa biofilm formation inhibitors, primary screen, PAO1 strain, BacTiter-Glo luminescence, LB-PBS (AID 1144). Conditions: 12 h, higher = more signal.
Assay [14] in a line: CREB reporter modulators without forskolin, primary screen, cell-based, PC12, CRE-LacZ reporter, unstimulated (AID 1145). Conditions: no forskolin, luminescence, 4.5 h, higher = more signal, called active from +8 up or from −8 down.
Assay [15] is described as follows: CREB reporter modulators under forskolin, primary screen, cell-based, PC12, CRE-LacZ reporter, forskolin-stimulated (AID 1146).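 Also: PC12 cells with 6xCRE LacZ reporter stimulated by forskolin 10 µM; beta-galactosidase reporter signal reflecting CREB driven transcription.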 The settings on record: luminescence, 4.5 h, higher = more signal, called active from +8 up or from −8 down.
Assay [16] addresses Streptavidin (Streptomyces avidinii) (UniProt P22629). The experiment in a line: streptavidin binders on small-molecule microarray, primary screen, artefact control for SMM compound annotation, biophysical, 635/667 nm fluorescence (AID 1147).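 Also: signal reflects streptavidin binding to arrayed compounds as a control protein.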 Conditions: streptavidin binding, higher = more signal.
A short description of assay [17]: small-molecule binders of probe aInhba, primary screen, biochemical, small-molecule microarray, 635/667 nm fluorescence (AID 1148).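 Also: score merges 667nm spot fluorescence with signal-to-noise for antibody binding to printed compounds.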 The settings on record: higher = more signal.
For assay [18], the target named is Torsin-1A (Homo sapiens) (UniProt O14656). The experiment in a line: torsin A binders from cell lysate, primary screen, small-molecule microarray, wild-type, 635/667 nm (AID 1149). Conditions: COS7 hTOR1A-WT lysate, 635 nm fluorescence, higher = more signal.
Chain of Torsin-1A (Homo sapiens) (O14656 whole entry, looked up): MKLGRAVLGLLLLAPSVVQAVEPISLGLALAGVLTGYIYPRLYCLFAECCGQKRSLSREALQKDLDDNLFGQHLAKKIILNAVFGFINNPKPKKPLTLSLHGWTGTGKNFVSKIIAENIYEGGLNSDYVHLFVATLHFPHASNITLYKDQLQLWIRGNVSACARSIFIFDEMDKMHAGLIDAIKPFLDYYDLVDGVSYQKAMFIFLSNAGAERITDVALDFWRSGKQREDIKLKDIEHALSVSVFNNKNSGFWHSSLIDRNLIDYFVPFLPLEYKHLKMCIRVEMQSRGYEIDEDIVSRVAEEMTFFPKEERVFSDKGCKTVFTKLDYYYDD
For assay [19] the target is unchanged. The experiment in a line: small-molecule binders of mutant TOR1A in lysate, primary screen, cell lysate, small-molecule microarray, COS7 lysate, 635/667 nm fluorescence (AID 1150).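 Also: score pools 667 nm emission and signal to noise measuring lysate protein binding.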 The settings on record: COS7 hTOR1A mutant lysate, 635 nm fluorescence, higher = more signal.
For assay [20], the system named is Sonic hedgehog protein (Shh). The assay is described as follows: small-molecule binders of Shh protein, primary screen, biochemical, small-molecule microarray, 635/667 nm fluorescence (AID 1151).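 Also: Shh protein binding to compounds spotted on small-molecule microarray slides; score combines spot fluorescence intensity with signal-to-noise across triplicate slides.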 Conditions: small-molecule microarray binding, 635 nm fluorescence; higher = more signal.

Chain of Luciferin 4-monooxygenase (Photinus pyralis) (P08659 whole entry, looked up): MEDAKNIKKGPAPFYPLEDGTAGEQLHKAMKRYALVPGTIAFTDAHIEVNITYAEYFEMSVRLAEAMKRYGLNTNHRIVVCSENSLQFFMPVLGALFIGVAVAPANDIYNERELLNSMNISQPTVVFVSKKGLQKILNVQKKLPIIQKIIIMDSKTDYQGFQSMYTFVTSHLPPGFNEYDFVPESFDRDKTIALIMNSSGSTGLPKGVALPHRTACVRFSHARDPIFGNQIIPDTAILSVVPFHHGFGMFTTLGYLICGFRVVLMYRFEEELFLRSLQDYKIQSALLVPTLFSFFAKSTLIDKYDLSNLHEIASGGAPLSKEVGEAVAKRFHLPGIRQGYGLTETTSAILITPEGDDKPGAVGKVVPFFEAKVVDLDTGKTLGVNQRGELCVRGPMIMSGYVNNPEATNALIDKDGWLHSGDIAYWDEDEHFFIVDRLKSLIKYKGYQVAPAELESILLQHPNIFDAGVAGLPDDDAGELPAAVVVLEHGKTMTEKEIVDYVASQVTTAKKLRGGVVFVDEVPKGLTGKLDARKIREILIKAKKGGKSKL
Chain of Streptavidin (Streptomyces avidinii) (P22629 whole entry, looked up): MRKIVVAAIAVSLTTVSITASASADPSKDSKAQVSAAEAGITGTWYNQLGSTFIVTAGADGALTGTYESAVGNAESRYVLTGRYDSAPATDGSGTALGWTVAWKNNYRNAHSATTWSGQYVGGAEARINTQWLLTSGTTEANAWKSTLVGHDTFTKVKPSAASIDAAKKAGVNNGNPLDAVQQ
Chain of Follistatin (Homo sapiens) (P19883 whole entry, looked up): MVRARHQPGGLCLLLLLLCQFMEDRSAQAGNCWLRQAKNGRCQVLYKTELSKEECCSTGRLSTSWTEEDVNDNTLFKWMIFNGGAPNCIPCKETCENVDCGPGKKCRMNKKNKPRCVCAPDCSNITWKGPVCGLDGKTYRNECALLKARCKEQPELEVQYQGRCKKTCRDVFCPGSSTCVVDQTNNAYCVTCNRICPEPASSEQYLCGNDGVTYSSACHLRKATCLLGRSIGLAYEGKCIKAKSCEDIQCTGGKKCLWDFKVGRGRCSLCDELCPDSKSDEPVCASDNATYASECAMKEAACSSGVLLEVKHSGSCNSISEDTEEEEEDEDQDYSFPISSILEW
Chain of Fibroblast growth factor 2 (Homo sapiens) (P09038 whole entry, looked up): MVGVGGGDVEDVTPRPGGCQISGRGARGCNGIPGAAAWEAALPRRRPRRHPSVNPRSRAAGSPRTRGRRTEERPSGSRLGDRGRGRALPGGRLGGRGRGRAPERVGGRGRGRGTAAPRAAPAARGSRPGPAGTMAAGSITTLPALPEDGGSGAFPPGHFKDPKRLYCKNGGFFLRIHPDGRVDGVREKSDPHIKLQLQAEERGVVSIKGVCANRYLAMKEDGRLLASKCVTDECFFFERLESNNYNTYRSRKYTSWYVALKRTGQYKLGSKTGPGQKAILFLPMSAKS

In the case of `CC1(C)[C@@H]2CC(C(O)C3C=CC4C(=O)N(c5ccccc5)C(=O)C4N3Nc3ccccc3F)=C[C@@H]1C2` (stereo not given in full), the composite z-score amounted to 1.41 in [1]; 1.2 in assay [2]; 0.218 in assay [3]; 0.938 in assay [4]; 0.876 in assay [5]; 1.26 in assay [6]. Also, the composite z-score in [8] stood at 0.655; in assay [9] it was 0.392; in [11] it was 0.512; in assay [16] it was 0.5; in assay [17] it was 0.0291; in assay [18] it was 0.233. The composite z-score is 0.541 in assay [19] and 0.625 in assay [20]. The z-score in [7] was -0.136; in assay [10] it was 0.905 (inactive); in assay [12], -2.69 (inactive); in [13] it was -1.31 (inactive); in assay [14] it was -0.826 (inactive); in assay [15] it was -0.7 (inactive).
As for `CC1=C2[C@@H](CCc3ccccc3)OB(O)C[C@@H]2[C@@H]2C(=O)C=CC(=O)[C@@H]2C1`, the composite z-score in assay [1] was 0.892; in [2], 0.339; in assay [3], -0.512; in [4], 0.565; in assay [5], 1.12; in [6], 1. Moreover, the composite z-score in assay [8] was 0.845; in assay [9], 0.469; in assay [11] it was 0.135; in assay [16] it was 0.537; in [17] it was -0.0873; in assay [18], 0.355. Besides, the composite z-score stood at 0.474 in assay [19] and 1.44 in [20]. Also, the z-score in assay [7] was -1.2; in assay [10], -3.34 (inactive); in assay [12], -0.894 (inactive); in assay [13], 0.0958 (inactive); in [14], 14.1 (active); in assay [15] it was 28.4 (active).
Take `Cc1ccc(S[C@]2(C(=O)NCc3ccccc3)CC(=O)N(C3Cc4ccccc4C3)[C@@H]2c2ccc(CO)cc2I)cc1`: the composite z-score was -1.12 in assay [1]; -0.621 in assay [2]; -0.17 in assay [3]; -0.151 in assay [4]; -0.328 in [5]; -0.244 in assay [6]. In addition, the composite z-score is -0.582 in [8]; 0.146 in assay [9]; -0.265 in assay [11]; -0.299 in [16]; -0.157 in [17]; -0.265 in assay [18]. Further, the results for the composite z-score in assay [19] and in [20] were -1.03 and -0.0358, respectively. Besides, the z-score in assay [7] was 1.24; in [10], -1.26 (inactive); in assay [12], -2.56 (inactive); in assay [13], -0.394 (inactive); in assay [14], -0.179 (inactive); in [15], -0.17 (inactive).
With `COc1ccccc1CN1C(=O)c2ccccc2[C@@H](C(=O)NCC(C)C)[C@@H]1c1ccc(CO)cc1`, the composite z-score in assay [1] was determined as 0.366; in [2] it was 1.18; in [3] it was 0.088; in assay [4], 0.707; in [5], 1.23; in assay [6], 1.56. Moreover, the composite z-score was -0.632 in [8]; 0.342 in assay [9]; 0.572 in assay [11]; -0.378 in assay [16]; -0.145 in [17]; -0.114 in assay [18]. The composite z-score was 0.526 in assay [19] and 0.0072 in [20]. Also, the z-score was 0.163 in [7]; -0.836 (inactive) in [10]; -0.922 (inactive) in assay [12]; 0.34 (inactive) in [13]; -0.258 (inactive) in assay [14]; -0.992 (inactive) in [15].

For the origin of these results see PubChem BioAssay.
